Assay results from PubChem BioAssay (NCATS).
Records with an inconclusive call do not appear. A number with no mark means an inactive call. Calls come from the whole dose curve; as a rule, active = well fitted inhibition curve with a large enough effect; inconclusive = small, poorly fitted or top-dose-only effect; inactive = flat fitted curve, though single readings scatter.

The molecules below were run on JCK (assay: qHTS profiling for inhibitors of Plasmodium falciparum proliferation (AID 504749;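 note: 0% = DMSO vehicle and full inhibition = artemisinin control; nearly all actives have a fitted effect of over 60% in size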)). Settings: P. falciparum in erythrocytes, SYBR Green DNA, 72 h; series mostly up to 28.7 µM; activity, negative = inhibition: at the top concentration.
Procedure, shortened: (§1)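 SYBR Green fluorescence (ex 485 nm, em 535 nm) reports parasite DNA after 72 h compound exposure of infected red cells at 0.3% parasitemia, 2.5% hematocrit; signal normalized to 0.29 uM artemisinin and vehicle wells.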

Structure (SMILES) | activity, negative = inhibition
CC(=O)Nc1ccccc1 | 1.71%
O=C(/C=C/c1ccccc1)OCc1ccccc1 | 6.4%
c1ccc2[nH]ccc2c1 | 3.71%
NC(N)=NS(=O)(=O)c1ccc(N)cc1 | 2.65% [at 12.8 µM]
Cc1ccc(S(=O)(=O)NC(=O)NC2CCCCC2)cc1 | 5.08%
C[C@H]1COc2c(C3(N)CC3)c(F)cc3c(=O)c(C(=O)O)cn1c23 | 4.71%
Cc1c(NC(C)C)c(=O)n(-c2ccccc2)n1C | 5.75%
CCCCCC(N)=O | 4.09%
Cn1c(=O)c2c(ncn2CCO)n(C)c1=O | 1.3%
CC(C)c1cc2c(cc1S(=O)(=O)O)[C@@]1(C)CCC[C@@](C)(C(=O)O)[C@@H]1CC2 | 14.7%
O=C(NCCCN1CCOCC1)c1ccc(Cl)cc1 | 0.94%
COc1ccccc1OC(=O)Oc1ccccc1OC | 12.8%
OCc1ccc(Cl)cc1Cl | 8.91%
CC(=O)Nc1cccc(O)c1 | -13.4%
FC(F)(F)C(Cl)Br (stereo not given) | 5.77%
Cc1c(N(C)C)c(=O)n(-c2ccccc2)n1C | 3.5%
COC(=O)c1cccnc1 | -1.03%
CCN(CC)CC1CCCCN1CC(=O)N1c2ccccc2C(=O)Nc2cccnc21 (stereo not given) | -4.69%
Cc1cccc(Nc2ccccc2C(=O)O)c1C | 0.174%

Structure (SMILES) | activity, negative = inhibition
COc1ccccc1Oc1c(NS(=O)(=O)c2ccc(C(C)(C)C)cc2)nc(-c2ncccn2)nc1OCCO | -0.969%
CCc1nnc(NS(=O)(=O)c2ccc(N)cc2)s1 | 0.434%
Cc1c(C(=O)NCCO)[n+](=O)c2ccccc2n1[O-] | 8.9%
O=C1c2cccc(O)c2C(=O)c2c(O)cccc21 | 4.19%
CCCCCCCC(=O)OCC(COC(=O)CCCCCCC)OC(=O)CCCCCCC | 12.4%
O=C1C(c2[nH]c3ccccc3c2O)=Nc2ccccc21 | -11.5%
NNC(=O)CP(=O)(c1ccccc1)c1ccccc1 | 0.765%
Nc1ncnc2c1ncn2[C@@H]1O[C@H](COP(=O)(O)O)[C@@H](O)[C@H]1O | 6.3%
CC1CCc2cc(F)cc3c(=O)c(C(=O)O)cn1c23 (stereo not given) | -1.76%
O=C(O)c1cc(=O)c2ccccc2o1 | -11.6%
C=CCSCC1Nc2cc(Cl)c(S(N)(=O)=O)cc2S(=O)(=O)N1 (stereo not given) | -12.2%
O=C(O)Cc1ccc(CCNS(=O)(=O)c2ccc(Cl)cc2)cc1 | -10.7%
CC[N+](CC)(CC(=O)Nc1c(C)cccc1C)Cc1ccccc1 | 3.9%
O=c1[nH]c(=O)c2ccccc2o1 | 9.86%
O=C(O)c1ccccc1OP(=O)(O)O | 10.8%
O=S1(=O)OC(c2ccc(O)cc2)(c2ccc(O)cc2)c2ccccc21 | 0%
COc1ccc(C(=O)N2CCN(CC(=O)N3CCOCC3)CC2)cc1 | 7.82%
OCC(O)CS (stereo not given) | 13.9%
CN1CCN(C(=O)C2CCCCC2)CC1 | -15.9%

Each molecule was assayed on N140 in the same assay as above. Settings: P. falciparum in erythrocytes, SYBR Green DNA, 72 h; series mostly up to 28.7 µM; activity, negative = inhibition: at the top concentration.
Procedure, shortened: as §1

Structure (SMILES) | activity, negative = inhibition
CC(=O)Nc1ccccc1 | 14.4%
O=C(/C=C/c1ccccc1)OCc1ccccc1 | 15.3%
c1ccc2[nH]ccc2c1 | 8.42%
NC(N)=NS(=O)(=O)c1ccc(N)cc1 | 11.8% [at 12.8 µM]
Cc1ccc(S(=O)(=O)NC(=O)NC2CCCCC2)cc1 | 0.958%
C[C@H]1COc2c(C3(N)CC3)c(F)cc3c(=O)c(C(=O)O)cn1c23 | 0.883%
Cc1c(NC(C)C)c(=O)n(-c2ccccc2)n1C | 15.7%
CCCCCC(N)=O | 14.4%
Cn1c(=O)c2c(ncn2CCO)n(C)c1=O | 17.3%
CC(C)c1cc2c(cc1S(=O)(=O)O)[C@@]1(C)CCC[C@@](C)(C(=O)O)[C@@H]1CC2 | 7.84%
O=C(NCCCN1CCOCC1)c1ccc(Cl)cc1 | -0.993%
COc1ccccc1OC(=O)Oc1ccccc1OC | 12.5%
OCc1ccc(Cl)cc1Cl | 3.38%
CC(=O)Nc1cccc(O)c1 | 10%
FC(F)(F)C(Cl)Br (stereo not given) | 4.75%
Cc1c(N(C)C)c(=O)n(-c2ccccc2)n1C | 18.6%
COC(=O)c1cccnc1 | 6.01%
CCN(CC)CC1CCCCN1CC(=O)N1c2ccccc2C(=O)Nc2cccnc21 (stereo not given) | 10.3%
Cc1cccc(Nc2ccccc2C(=O)O)c1C | 10.4%

Structure (SMILES) | activity, negative = inhibition
COc1ccccc1Oc1c(NS(=O)(=O)c2ccc(C(C)(C)C)cc2)nc(-c2ncccn2)nc1OCCO | -14.9%
CCc1nnc(NS(=O)(=O)c2ccc(N)cc2)s1 | 4.81%
Cc1c(C(=O)NCCO)[n+](=O)c2ccccc2n1[O-] | 14.3%
O=C1c2cccc(O)c2C(=O)c2c(O)cccc21 | 11.1%
CCCCCCCC(=O)OCC(COC(=O)CCCCCCC)OC(=O)CCCCCCC | 13.4%
NNC(=O)CP(=O)(c1ccccc1)c1ccccc1 | 10.6%
Nc1ncnc2c1ncn2[C@@H]1O[C@H](COP(=O)(O)O)[C@@H](O)[C@H]1O | -12.7%
CC1CCc2cc(F)cc3c(=O)c(C(=O)O)cn1c23 (stereo not given) | 2%
O=C(O)c1cc(=O)c2ccccc2o1 | -0.944%
C=CCSCC1Nc2cc(Cl)c(S(N)(=O)=O)cc2S(=O)(=O)N1 (stereo not given) | 12%
O=C(O)Cc1ccc(CCNS(=O)(=O)c2ccc(Cl)cc2)cc1 | 12.4%
CC[N+](CC)(CC(=O)Nc1c(C)cccc1C)Cc1ccccc1 | 0.388%
O=c1[nH]c(=O)c2ccccc2o1 | 13.7%
O=C(O)c1ccccc1OP(=O)(O)O | 6.06%
O=S1(=O)OC(c2ccc(O)cc2)(c2ccc(O)cc2)c2ccccc21 | 4.38%
COc1ccc(C(=O)N2CCN(CC(=O)N3CCOCC3)CC2)cc1 | 8.82%
OCC(O)CS (stereo not given) | -0.0711%
CN1CCN(C(=O)C2CCCCC2)CC1 | -8.43%
